Screening data: PubChem, National Center for Advancing Translational Sciences (NCATS)
NS1 function inh = blocks influenza NS1 protein function. Potency, µM (top dose mostly 46.1 µM). 0.4% of 270,000 active. AID 2326; calls by dose curve; further: actives are rising curves; nearly all actives have a fitted effect of over 50% in size
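Recovery from NS1-induced slow growth read by OD600 in budding yeast switched to galactose assay medium (pH 6.0, -URA) at 1:100 dilution. Compound 23 nl per well; the matching strain lacking NS1 serves as control.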
AmpC inh no detg = AmpC beta-lactamase inhibition without detergent | P00811 | 0.52% of 330,000 active | AmpC nitrocefin hydrolysis, absorbance 480 nm, 0.0001% Triton | Potency, µM (top dose mostly 57.1 µM), hits mostly inhibitors; further: nearly all actives have a fitted effect of over 20% in size
Target sequence (P00811 whole entry, looked up): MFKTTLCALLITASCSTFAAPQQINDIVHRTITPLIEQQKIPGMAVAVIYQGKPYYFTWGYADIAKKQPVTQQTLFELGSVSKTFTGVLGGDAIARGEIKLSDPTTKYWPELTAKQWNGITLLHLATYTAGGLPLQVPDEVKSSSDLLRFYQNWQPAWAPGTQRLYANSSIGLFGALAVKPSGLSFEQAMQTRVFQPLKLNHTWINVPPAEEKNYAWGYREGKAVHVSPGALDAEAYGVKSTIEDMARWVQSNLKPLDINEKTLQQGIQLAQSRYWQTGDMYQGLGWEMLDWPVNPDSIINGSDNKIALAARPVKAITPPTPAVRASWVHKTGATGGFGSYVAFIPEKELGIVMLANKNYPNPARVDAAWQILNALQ
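AmpC (5.3 nM in the dispensed reagent) in 20 mM phosphate pH 7.0 with 0.01% (detergent screen) or 0.0001% Triton X-100 was preincubated with compounds for 15 min at room temperature. Nitrocefin was then added from an 800 uM solution, and hydrolysis was followed at 480 nm.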
Giardia FBPA inh-1 = inhibitors of Giardia lamblia fructose-1,6-bisphosphate aldolase; A8B2U2; purified Giardia FBPA; Potency, µM (top dose mostly 59.6 µM), usual class: inhibitors; 0.71% of 290,000 active; further: nearly all actives have a fitted effect of over 55% in size
Target sequence (A8B2U2 whole entry, looked up): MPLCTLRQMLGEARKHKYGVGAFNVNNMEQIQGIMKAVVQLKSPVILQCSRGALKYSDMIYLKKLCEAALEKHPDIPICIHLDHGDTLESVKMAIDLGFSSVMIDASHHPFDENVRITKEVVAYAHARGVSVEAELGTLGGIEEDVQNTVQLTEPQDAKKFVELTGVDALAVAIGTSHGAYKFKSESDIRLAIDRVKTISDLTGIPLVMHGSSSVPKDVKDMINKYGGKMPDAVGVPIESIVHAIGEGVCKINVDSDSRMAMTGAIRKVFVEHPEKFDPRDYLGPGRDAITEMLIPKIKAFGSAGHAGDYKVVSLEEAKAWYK
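40 nM FBPA preincubated 10 min at RT with compound (up to 57.5 uM final), then substrate plus GAPDH/TPI/NAD/arsenate coupling and diaphorase/resazurin added. Fluorescence read after 20 min at RT, 525/598 nm.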
SARS PLP yeast = SARS-CoV PLP inhibition in yeast; S. cerevisiae expressing SARS-CoV PLpro, growth rescue; Potency, µM (series often up to 32.9 µM), most hits filed as activators; 0.19% of 330,000 active; AID 485353; calls by dose curve; further: nearly all actives have a fitted effect of over 55% in size
AmpC inh detg = inhibitors of E. coli AmpC beta-lactamase with detergent. 0.041% of 370,000 active. P00811. AmpC hydrolysis of nitrocefin, absorbance 480 nm, 0.01% Triton. Potency, µM (doses to about 114 µM), most hits filed as inhibitors. AID 485294; further: nearly all actives have a fitted effect of over 25% in size
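20 mM phosphate pH 7.0 + 0.01% (detergent screen) or 0.0001% Triton X-100; 5.3 nM AmpC reagent; cpd preinc 15 min RT; nitrocefin (800 uM stock) to start; A480 q20 s × 4 min; Activity was normalised to no-enzyme and no-compound control wells.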
Giardia growth = inhibitors of Giardia lamblia growth | Giardia lamblia trophozoite growth inhibition | AID 2785 | 5% of 1,500 active | shares compounds with Giardia FBPA inh-1 | Potency, µM (top dose mostly 57.5 µM), hits mostly inhibitors;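 further: trophozoites exposed to compound for 48 h at 37 °C; nearly all actives have a fitted effect of over 70% in size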
Mammal cell tox = counter-screen for Giardia aldolase inhibitors: mammalian cell toxicity; shares compounds with Giardia FBPA inh-1; mammalian cell viability counter-screen, qHTS; Potency, µM (series often up to 57.5 µM), most hits filed as inhibitors; 4% of 1,500 active; AID 2786;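 further: Chinese hamster ovary cells used as mammalian cytotoxicity surrogate; viability measured as cellular ATP by luminescence; compound exposure lasted 48 h before reading; nearly all actives have a fitted effect of over 60% in size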
Giardia FBPA inh-2 = confirmation of Giardia fructose-bisphosphate aldolase inhibitors; shares compounds with Giardia FBPA inh-1; purified Giardia aldolase enzyme activity, qHTS; Potency, µM (doses to about 57.5 µM), actives largely listed as inhibitors; 5% of 1,500 active; AID 2787; further: nearly all actives have a fitted effect of over 45% in size
Rabbit FBPA inh = blocks rabbit muscle aldolase in Giardia aldolase selectivity test. Potency, µM (doses to about 57.5 µM), most hits filed as inhibitors. 4% of 1,500 active. Rabbit muscle FBPA enzyme inhibition, selectivity counter-screen. shares compounds with Giardia FBPA inh-1; further: nearly all actives have a fitted effect of over 60% in size
GAPDH counter = counter-screen for Giardia aldolase inhibitors: GAPDH coupling enzyme | Potency, µM (series often up to 57.5 µM), usual class: inhibitors | 6% of 1,500 active | GAPDH coupling enzyme counterscreen, biochemical, qHTS | shares compounds with Giardia FBPA inh-1; further: nearly all actives have a fitted effect of over 55% in size
A number is an active result; 0 = inactive; ? = inconclusive; - = no result shown; [ ] = another dose, or the depositor's remark. Only some compounds are listed: those with a hit (about 1.4% of all), similar ones and a draw of the others. Unless noted, the call rests on the fitted dose curve; in most records, active means well fitted curve in the direction sought with a large enough effect; inconclusive means small, poorly fitted or top-dose-only effect, or another doubt; inactive means no such curve, though single readings can be large; an effect the other way counts as inactive or inconclusive.

SMILES	NS1 function inh	AmpC inh no detg	Giardia FBPA inh-1	SARS PLP yeast	AmpC inh detg	Giardia growth	Mammal cell tox	Giardia FBPA inh-2	Rabbit FBPA inh	GAPDH counter
CCOC(=O)CNC(=O)c1ccc2[nH]c3c(c2c1)CCCC3	0	0	0	0	0	-	-	-	-	-
Cc1cc(C)nc(SCC(=O)c2ccc(O)c(O)c2)n1	?	0	11.2µM	0	0	0	0	0	0	0
CCOC(=O)C1(C(=O)O)NC(=O)CC1c1ccccc1 (stereo not given)	0	0	0	0	?	-	-	-	-	-
CCc1cccc(C)c1NC(=S)N(CCCN1CCOCC1)Cc1cccnc1	-	0	15.8µM	0	0	0	0	0	0	0
Cc1cc(OCC(=O)N[C@@H](Cc2ccccc2)C(=O)O)c2c3c(c(=O)oc2c1)CCC3	?	0	0	0	?	-	-	-	-	-
Cc1cc(=O)[nH]c(SCC(=O)c2ccc(O)c(O)c2)n1	0	0	8.91µM	0	?	?	0	?	0	0
CCCCNC(=O)Oc1c(Br)cc2sc(=O)oc2c1Br	0	?	16µM	?	45µM	0	0	0	0	0
CS(=O)(=O)/C(C#N)=C/c1cccn1S(=O)(=O)c1ccccc1	0	0	0	0	0	-	-	-	-	-
CCOC(=O)C1CCCN(CCC(=O)Nc2ccc(Br)c(C)c2)C1 (stereo not given)	0	0	14.1µM	0	?	?	0	0	0	0
Cc1nnc(N/N=C/c2ccc(-c3ccc(Br)cc3)o2)n1N	-	0	16µM	0	0	0	0	?	?	0
O=C(N/N=C/C=C/c1cccc([N+](=O)[O-])c1)c1ccncc1	0	0	15.8µM	0	0	28.2µM	0	0	0	0
COc1cccc(CNC(=O)c2ccc(CS(=O)(=O)Cc3ccc(C)cc3)o2)c1	-	0	0	0	0	-	-	-	-	-
CN(C)C(CNC(C(=O)Nc1ccc([N+](=O)[O-])cc1Br)c1ccccc1)c1ccccc1 (stereo not given)	-	0	20µM	0	0	0[10.4 µM]	0	0	0	0
CCCCCC(CC(=O)NO)C(=O)NC(C(=O)N1CCCC1CO)C(C)C (stereo not given)	-	0	-	-	0	-	-	-	-	-
CCN(CC)CCN(Cc1cc2cc3c(cc2[nH]c1=O)OCCO3)C(=S)NCC1CCCO1 (stereo not given)	0	0	7.9µM	0	0	0	0	0	0	0
Cc1nnc(N/N=C\c2ccc(-c3cccc(C(=O)O)c3)o2)n1N	0	0	8.9µM	0	0	0	0	?	?	?
C=C1CCC[C@]2(C)C[C@H]3OC(=O)C(CNCCN(CC)CC)[C@H]3CC12 (stereo not given in full)	0	0	16µM	0	0	?	0	0	0	0
CN(C)CCCNC(=O)c1ccc(/C=N/O)nc1	0	0	0	0	0	-	-	-	-	-
c1ccc(-c2cccc(-c3ccccn3)n2)nc1	0	0	7.92µM	0	0	?	1.26µM	0	0	0
Cc1ccc(S(=O)(=O)Nc2nnc(C3CCCCC3)s2)cc1	0	0	0	0	0	-	-	-	-	-
COc1ccc(-n2nnnc2SCC(=O)c2ccc(O)c(O)c2)cc1	0	0	?	0	?	0	?	0	0	0
Oc1c(C(Nc2nc3ccccc3s2)c2ccco2)ccc2cccnc12 (stereo not given)	0	0	16µM	0	0	0	?	0	0	0
Nc1nc(-c2cccc(F)c2)cs1	0	0	11.2µM	0	0	0[10.4 µM]	0	0	0	0
O=C(Nc1nnc(S(=O)(=O)N2CCOCC2)s1)c1ccc(F)cc1	0	0	16µM	0	?	?	0	?	?	40µM
CC1(C)C(=O)NC2=C1C(=O)C(=O)c1ccccc12	-	-	0.16µM	-	-	16µM	20µM	1.1µM	0.89µM	1.3µM
SMILES	NS1 function inh	AmpC inh no detg	Giardia FBPA inh-1	SARS PLP yeast	AmpC inh detg	Giardia growth	Mammal cell tox	Giardia FBPA inh-2	Rabbit FBPA inh	GAPDH counter
COCCNC(=S)N/N=C1\CC(C)CC(C)(C)C1 (stereo not given)	-	0[11.4 µM]	17.7µM	0	?	0	0	0	0	0
Oc1ccc(-c2cn3c(n2)SCC3)cc1O	0	0	18µM	0	0	0[10.4 µM]	0	?	?	0
Cc1ccccc1N1CCN(CC(=O)Nc2nccs2)CC1	0	0	11µM	0	0	0	0	0	0	0
O=C(O)c1cccc(-n2c(-c3cnccn3)n[nH]c2=S)c1	-	0	20µM	0	0	0[10.4 µM]	0	0	0	0
CCc1nnc(NC(=O)c2ccc(COc3ccccc3C)o2)s1	0	0	-	0	0	-	-	-	-	-
O=C(NC(=S)Nc1ncccn1)c1ccc(F)cc1	0	0	6.31µM	0	0	?	0	0	0	0
O=C(N/N=C/c1ccccn1)c1cc([N+](=O)[O-])cc([N+](=O)[O-])c1	-	0	9.98µM	0	0	25.1µM	?	0	0	0
NC(=O)c1ccc(/C=N/O)nc1	0	0	18µM	0	0	?	0	0	0	0
CSCCC(N=C(NS(=O)(=O)c1ccc(C)cc1)c1ccccc1)C(=O)O (stereo not given)	0	0	0	0	0	-	-	-	-	-
Cn1c(=O)c2[nH]c(CCS)nc2n(C)c1=O	0	-	-	-	-	-	-	-	-	-
CN1CCN(c2ccc(Cl)cc2NC(=O)c2ccc(S(=O)(=O)N(C)C)cc2)CC1	0	0	0	0	0	-	-	-	-	-
COc1cc(C(=O)O/N=C2\C=CC(=O)C=C2C)cc(OC)c1OC	0	0	4µM	0	?	0	?	28µM	32µM	32µM
CCC(=O)NC1=C(Cl)C(=O)C(NC(=O)CC)=C(Cl)C1=O	0	0	1.77µM	0	?	0	?	2.91µM	5.17µM	3.66µM
COC(=O)CC1SC(=O)NC1=Nc1cccc(C)c1 (stereo not given)	0	0	0	0	0	-	-	-	-	-
CCn1c(Cc2c(C)[nH]c3ccccc23)nnc1SCC(N)=O	0	0	0	0	0	-	-	-	-	-
C/C(=N\NC(=O)c1ccc(NS(=O)(=O)c2cccs2)cc1)c1ccccc1	0	0	0	0	0	-	-	-	-	-
CCN(CC)S(=O)(=O)c1ccc(C(=O)Nc2nnc(COC)o2)cc1	-	0	18µM	0	?	0	0	0	0	0
CCc1ccccc1NC(=O)CNC(=O)c1ccc(OCc2cn3ccccc3n2)cc1	-	0	-	0	-	-	-	-	-	-
C(=N\Nc1nc2ccccc2s1)/c1ccccn1	0	0	?	0	0	-	-	-	-	-
C=CCSc1nc2sc3c(c2c(=O)[nH]1)CCC3	0	0	0	0	0	-	-	-	-	-
